# PubChem BioAssay (EPA / NIEHS)
# Several values for one entry are separate records, joined by “and”; a condition that tells them apart may be missing. Equal values may be shown once. A structure can be active in one record and inactive in another. Activity calls are given as the source filed them. The calls were made as follows: active = hit-call score of the fitted dose curve at least 0.9, where 1 is the maximum; inactive = score below 0.9.
# Read-out: Tissue plasminogen activator (tPA), PLAT (gene 5327)
# Experiment: BSK_BE3C_tPA: BioMAP Diversity Plus: BE3C Assay for Tissue plasminogen activator (tPA) Biomarker Activity (AID 2283041);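 as to outcome: tPA level quantified by ELISA one day after compound addition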
# Details: primary human bronchial epithelial cells; actives raise or lower the signal
# Method: BSK_BE3C is a cell-based, multiplexed-readout assay that uses bronchial epithelial cell, a human lung primary cell, with measurements taken at 24 hours after chemical dosing in a 96-well plate.BSK_BE3C_tPA is an assay component measured in the BSK_BE3C assay. It measures tPA antibody related to regulation of gene expression using ELISA technology.Data from the assay component BSK_BE3C_tPA was analyzed into 1 assay endpoint. This assay endpoint, BSK_BE3C_tPA, was analyzed with bidirectional fitting relative to DMSO as the negative control and baseline of activity. Using a type of binding reporter, gain or loss-of-signal activity can be used to understand changes in the signaling as they relate to the gene PLAT. Furthermore, this assay endpoint can be referred to as a primary readout, because this assay has produced multiple assay endpoints where this one serves a signaling function. To generalize the intended target to other relatable targets, this assay endpoint is annotated to the protease intended target family, where the subfamily is serine protease.
# The levels of cell surface (or secreted, indicated by the prefix "s") biomarker endpoints were measured by ELISA. Overt cytotoxicity to cells in confluent adherent cultures (all systems other than the BT system) was assessed by measuring total protein levels using sulforhodamine B (SRB) staining in parallel cultures at the time of biomarker measurements, indicated as SRB endpoints. For proliferation assays for adherent cell types, individual cell types are cultured at sub-confluence and relative cell numbers quantified by SRB staining at time points optimized for each system (48 h: 3C and CASM3C systems; 72 h: BT and HDF3CGF systems; 96 h: SAg system). SRB was performed by staining cells with 0.1% SRB after fixation with 10% TCA and reading wells at 560 nm.Viability and proliferation of PBMC (T cells) was quantified by Alamar Blue reduction for the SAg and BT systems. For PBMC viability (referred to as PBMC Cytotoxicity within the assay endpoint names), cells were plated (75,000/well in a 96-well plate) and then chemical samples added for 1 h before addition of activators, SEB and TSST-1 (20 ng/mL final concentration each). Cells were incubated for 90 h. Then, Alamar Blue (20 uL/well) (Invitrogen, Cat DAL1100) was added for 6 h, and the plates were read with a fluorescence microplate reader at 546/580 nm (excitation/emission). For PBMC proliferation, cells were plated and activated as above but incubated for only 16 h prior to addition of Alamar Blue. Plates were read after 6 h.
Structure (SMILES),outcome,AC50
c1ccc2c(c1)Cc1ccccc1-2,inactive,–
CC(=O)CC(C)(C)O,inactive,–
CC(C)(C)c1cc(C(C)(C)C)c(O)c(C(C)(C)C)c1,inactive,–
ClC1=C(Cl)C(Cl)(Cl)C(Cl)=C1Cl,–,6.77 µM (active)
CCOC(=O)CC(O)(CC(=O)OCC)C(=O)OCC,inactive,–
Cc1oc(-c2ccccc2)nc1CCOc1ccc(C[C@H](Nc2ccccc2C(=O)c2ccccc2)C(=O)O)cc1,inactive,–
CCN(CC)CCNc1ccc(CNC=O)c2sc3ccc(OC)cc3c(=O)c12,inactive,–
COC(=O)CCCCC(=O)OC,inactive,–
c1ccc2c(c1)ccc1ccccc12,inactive,–
CCc1ccc(CCOc2ccc(CC3SC(=O)NC3=O)cc2)nc1 (stereo unspecified),inactive,–
CCCCCCCCCCCCCC[N+](C)(C)C,–,0.883 µM (active)
CCCCC(CC)COC(=O)CCCCC(=O)OCC(CC)CCCC (stereo unspecified),inactive,–
CCCCCCCCCCCCN1CCCC1=O,–,15.4 µM (active)
C[C@@H]1C[C@H]2[C@@H]3CCC4=CC(=O)C=C[C@]4(C)[C@@]3(F)[C@@H](O)C[C@]2(C)[C@@]1(O)C(=O)COP(=O)(O)O,inactive,478 nM (active) and 416 nM (active)
CC[C@H](c1ccc(O)cc1)[C@@H](CC)c1ccc(O)cc1,–,27.5 µM (active)
CCCCCCCCC(=O)O,inactive,–
CC1=C(/C=C/C(C)=C/C=C/C(C)=C/C(=O)O)C(C)(C)CCC1,inactive,–
COCC(C)O (stereo unspecified),inactive,–
CC(C)(C)c1cccc(C(C)(C)C)c1O,inactive,–

Structure (SMILES),outcome,AC50
CCC(=C(c1ccc(O)cc1)c1ccc(OCCN(C)C)cc1)c1ccccc1,–,8.8 µM (active)
CCC(C)(C)C1CCC(O)CC1 (stereo unspecified),inactive,–
OCCC(F)(F)C(F)(F)C(F)(F)C(F)(F)C(F)(F)C(F)(F)C(F)(F)C(F)(F)F,inactive,11.6 µM (active) and 14 µM (active)
CCCCCCCCCCCCc1ccccc1S(=O)(=O)O,–,6.79 µM (active)
CCc1nn(C2CCCCC2)c2cc(C3(C#N)CCC(C(=O)O)CC3)ccc12 (stereo unspecified),inactive,–
CC[C@H](C)[C@@H](C(=O)O)n1sc2ccccc2c1=O,inactive,–
Cc1cc(C)c(O)c(C)c1,inactive,–
NCC(F)(F)C(F)(F)C(F)(F)C(F)(F)C(F)(F)C(F)(F)C(F)(F)F,inactive,–
CCCOC(=O)c1ccc(O)cc1,inactive,–
CCCCOCCO,inactive,–
N#C[C@@H]1CC(F)(F)CN1C(=O)CNC1CC2CCC(C1)N2c1ncccn1 (stereo partly specified),inactive,–
OCCC(F)(F)C(F)(F)C(F)(F)C(F)(F)C(F)(F)C(F)(F)F,inactive,–
OC1CCC(C2CCCCC2)CC1 (stereo unspecified),inactive,–
CCCCCCCCCCCCCCCS(=O)(=O)Oc1ccccc1,inactive,–
COCC(C)OCC(C)O (stereo unspecified),inactive,–
FC(F)(I)C(F)(F)C(F)(F)C(F)(F)C(F)(F)C(F)(F)I,inactive,–
c1ccc2cc3c(ccc4ccccc43)cc2c1,inactive,–
CCCCCCCC(=O)O,inactive,–
C=C(C)C(=O)OCCC(F)(F)C(F)(F)C(F)(F)C(F)(F)C(F)(F)C(F)(F)F,inactive,3.97 µM (active)
